# According to publication PMC7862700, “An all-to-all approach to the identification of sequence-specific readers for epigenetic DNA modifications on cytosine”:
# Assays:
# Test in all cases: DAPPL (digital affinity profiling via proximity ligation, sequencing); 10 mM Tris-HCl pH 7.5, 50 mM NaCl, 1 mM DTT, 4% glycerol, room temperature, 30 min; GST-TFs on glutathione beads, 16-mer random dsDNA library, 0.1% formaldehyde crosslink after washing; high values mean tight binding
# [1] = target: T1, FEV (Homo sapiens, UniProt Q99581 1-238); settings: protein: recombinant; tags: N-terminal GST; dsDNA, one strand shown
# T1 sequence: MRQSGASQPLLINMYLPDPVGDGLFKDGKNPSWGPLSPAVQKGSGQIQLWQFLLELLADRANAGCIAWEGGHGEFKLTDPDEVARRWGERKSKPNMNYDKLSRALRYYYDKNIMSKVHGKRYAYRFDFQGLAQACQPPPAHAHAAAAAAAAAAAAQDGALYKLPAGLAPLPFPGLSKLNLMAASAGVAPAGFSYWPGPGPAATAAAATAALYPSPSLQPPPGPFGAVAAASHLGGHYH
# How it was run: (§1)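 Binding signal is each hexamer's read frequency for a factor divided by its frequency in the tag-only sample. The factors were GST-fused human transcription factors from yeast, captured on glutathione beads, DNA-barcoded and pooled with that sample. Pools were incubated with 200 nmole of a random double-stranded 16-mer DNA library in Tris/NaCl/DTT/glycerol buffer at room temperature for 30 min, then washed, crosslinked with 0.1% formaldehyde, proximity-ligated with BsaI/T4 ligase (1 h, 37 °C), PCR-amplified and sequenced on an Illumina NextSeq500.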
# [2] = target: ETV5 (Homo sapiens, UniProt P41161 1-510); settings: protein: recombinant; tags: N-terminal GST; dsDNA, one strand shown
# How it was run: as §1
# [3] = target: HSF1 (Homo sapiens, UniProt Q00613 1-529); settings: protein: recombinant; tags: N-terminal GST; chain copies: 3; dsDNA, one strand shown
# How it was run: as §1
# [4] = target: T2, SPIC (Homo sapiens, UniProt Q8N5J4 1-248); settings: protein: recombinant; tags: N-terminal GST; dsDNA, one strand shown
# T2 sequence: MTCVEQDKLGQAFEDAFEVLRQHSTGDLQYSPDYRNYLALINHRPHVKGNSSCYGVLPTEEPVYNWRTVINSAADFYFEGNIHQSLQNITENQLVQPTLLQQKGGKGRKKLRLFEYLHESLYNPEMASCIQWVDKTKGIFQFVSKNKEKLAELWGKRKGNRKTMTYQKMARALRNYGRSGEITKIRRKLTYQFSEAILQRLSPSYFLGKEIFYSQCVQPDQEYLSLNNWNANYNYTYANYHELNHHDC
# How it was run: as §1
# [5] = target: ELF4 (Homo sapiens, UniProt Q99607 1-663); settings: protein: recombinant; tags: N-terminal GST; dsDNA, one strand shown
# How it was run: as §1
# [6] = target: T3, ELK4 (Homo sapiens, UniProt P28324-2 1-405); settings: protein: recombinant; tags: N-terminal GST; dsDNA, one strand shown
# T3 sequence: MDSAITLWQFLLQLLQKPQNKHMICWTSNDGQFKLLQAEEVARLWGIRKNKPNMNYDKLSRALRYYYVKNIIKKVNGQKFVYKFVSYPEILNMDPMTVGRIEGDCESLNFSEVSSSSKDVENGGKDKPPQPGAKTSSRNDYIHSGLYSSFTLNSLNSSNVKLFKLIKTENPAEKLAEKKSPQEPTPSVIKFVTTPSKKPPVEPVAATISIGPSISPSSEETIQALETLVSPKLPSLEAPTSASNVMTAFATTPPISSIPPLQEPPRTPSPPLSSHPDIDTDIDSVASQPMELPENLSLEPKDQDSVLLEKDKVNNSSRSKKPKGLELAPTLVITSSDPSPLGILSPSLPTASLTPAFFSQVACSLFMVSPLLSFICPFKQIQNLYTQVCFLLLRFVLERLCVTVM
# How it was run: as §1
# [7] = target: T4, ETV2 (Homo sapiens, UniProt O00321 1-342); settings: protein: recombinant; tags: N-terminal GST; dsDNA, one strand shown
# T4 sequence: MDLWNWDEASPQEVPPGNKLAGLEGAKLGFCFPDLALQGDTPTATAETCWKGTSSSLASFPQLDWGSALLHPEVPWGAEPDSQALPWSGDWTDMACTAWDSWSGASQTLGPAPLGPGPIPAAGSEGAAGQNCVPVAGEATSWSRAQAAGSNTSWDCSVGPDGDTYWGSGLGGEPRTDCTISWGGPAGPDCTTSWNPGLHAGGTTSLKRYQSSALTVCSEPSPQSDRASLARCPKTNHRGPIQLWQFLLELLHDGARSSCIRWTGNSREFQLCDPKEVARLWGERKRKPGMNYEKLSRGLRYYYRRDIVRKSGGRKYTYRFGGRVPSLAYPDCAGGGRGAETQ
# How it was run: as §1
# [8] = target: T5, ELF3 (Homo sapiens, UniProt P78545 1-371); settings: protein: recombinant; tags: N-terminal GST; dsDNA, one strand shown
# T5 sequence: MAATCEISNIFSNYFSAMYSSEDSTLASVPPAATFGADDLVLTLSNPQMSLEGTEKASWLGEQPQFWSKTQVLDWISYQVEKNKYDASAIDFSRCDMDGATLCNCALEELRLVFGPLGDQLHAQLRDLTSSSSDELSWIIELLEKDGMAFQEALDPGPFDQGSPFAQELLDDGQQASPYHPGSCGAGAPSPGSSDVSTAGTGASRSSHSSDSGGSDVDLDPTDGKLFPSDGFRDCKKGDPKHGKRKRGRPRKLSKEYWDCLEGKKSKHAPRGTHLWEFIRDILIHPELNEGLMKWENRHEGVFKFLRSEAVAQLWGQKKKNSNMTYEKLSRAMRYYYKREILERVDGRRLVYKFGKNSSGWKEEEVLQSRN
# How it was run: as §1
# [9] = target: CRX (Homo sapiens, UniProt O43186 1-299); settings: protein: recombinant; tags: N-terminal GST; dsDNA, one strand shown
# How it was run: as §1
# [10] = target: ETV1 (Homo sapiens, UniProt P50549 1-477); settings: protein: recombinant; tags: N-terminal GST; dsDNA, one strand shown
# How it was run: as §1
# [11] = target: T6, ERF (Homo sapiens, UniProt P50548 1-548); settings: protein: recombinant; tags: N-terminal GST; dsDNA, one strand shown
# T6 sequence: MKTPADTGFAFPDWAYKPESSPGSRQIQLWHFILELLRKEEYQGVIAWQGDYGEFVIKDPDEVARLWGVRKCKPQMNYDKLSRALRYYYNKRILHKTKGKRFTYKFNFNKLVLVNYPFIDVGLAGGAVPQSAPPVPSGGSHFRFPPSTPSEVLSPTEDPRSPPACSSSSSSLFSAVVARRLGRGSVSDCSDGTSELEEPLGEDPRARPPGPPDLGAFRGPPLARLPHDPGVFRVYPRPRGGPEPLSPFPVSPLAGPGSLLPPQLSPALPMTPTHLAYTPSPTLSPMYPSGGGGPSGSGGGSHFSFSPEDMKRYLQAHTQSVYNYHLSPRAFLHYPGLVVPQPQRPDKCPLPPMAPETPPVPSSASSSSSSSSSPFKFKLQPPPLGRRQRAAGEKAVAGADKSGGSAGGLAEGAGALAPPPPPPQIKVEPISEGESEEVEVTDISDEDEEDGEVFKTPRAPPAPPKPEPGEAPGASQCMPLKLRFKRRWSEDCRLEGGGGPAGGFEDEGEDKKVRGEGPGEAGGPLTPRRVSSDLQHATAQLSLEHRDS
# How it was run: as §1
# [12] = target: T7, ETV3L (Homo sapiens, UniProt Q6ZN32 1-361); settings: protein: recombinant; tags: N-terminal GST; dsDNA, one strand shown
# T7 sequence: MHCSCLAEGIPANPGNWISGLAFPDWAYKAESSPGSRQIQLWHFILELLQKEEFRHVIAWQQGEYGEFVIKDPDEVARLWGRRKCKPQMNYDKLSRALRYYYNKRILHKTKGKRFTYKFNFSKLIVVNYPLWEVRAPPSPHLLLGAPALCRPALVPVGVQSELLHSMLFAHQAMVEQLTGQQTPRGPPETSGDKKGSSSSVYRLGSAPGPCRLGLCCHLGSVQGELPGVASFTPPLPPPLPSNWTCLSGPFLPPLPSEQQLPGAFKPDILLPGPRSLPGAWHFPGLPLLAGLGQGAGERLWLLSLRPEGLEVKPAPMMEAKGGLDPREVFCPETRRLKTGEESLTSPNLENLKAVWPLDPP
# How it was run: as §1
# [13] = target: T8, ETS2 (Homo sapiens, UniProt P15036 1-469); settings: protein: recombinant; tags: N-terminal GST; dsDNA, one strand shown
# T8 sequence: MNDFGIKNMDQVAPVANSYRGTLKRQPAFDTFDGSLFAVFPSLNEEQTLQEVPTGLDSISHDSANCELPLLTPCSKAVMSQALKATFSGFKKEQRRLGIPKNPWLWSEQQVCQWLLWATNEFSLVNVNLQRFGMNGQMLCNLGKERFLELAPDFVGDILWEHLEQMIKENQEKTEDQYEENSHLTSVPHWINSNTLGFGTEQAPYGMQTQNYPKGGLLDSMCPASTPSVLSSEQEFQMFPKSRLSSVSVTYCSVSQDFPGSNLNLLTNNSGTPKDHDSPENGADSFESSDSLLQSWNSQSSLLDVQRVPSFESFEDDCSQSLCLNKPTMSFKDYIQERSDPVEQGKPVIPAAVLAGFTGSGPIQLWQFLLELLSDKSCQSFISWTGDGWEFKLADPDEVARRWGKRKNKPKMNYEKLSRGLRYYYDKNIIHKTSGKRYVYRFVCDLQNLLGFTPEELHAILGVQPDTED
# How it was run: as §1
# [14] = target: T9, SPDEF (Homo sapiens, UniProt O95238 1-335); settings: protein: recombinant; tags: N-terminal GST; dsDNA, one strand shown
# T9 sequence: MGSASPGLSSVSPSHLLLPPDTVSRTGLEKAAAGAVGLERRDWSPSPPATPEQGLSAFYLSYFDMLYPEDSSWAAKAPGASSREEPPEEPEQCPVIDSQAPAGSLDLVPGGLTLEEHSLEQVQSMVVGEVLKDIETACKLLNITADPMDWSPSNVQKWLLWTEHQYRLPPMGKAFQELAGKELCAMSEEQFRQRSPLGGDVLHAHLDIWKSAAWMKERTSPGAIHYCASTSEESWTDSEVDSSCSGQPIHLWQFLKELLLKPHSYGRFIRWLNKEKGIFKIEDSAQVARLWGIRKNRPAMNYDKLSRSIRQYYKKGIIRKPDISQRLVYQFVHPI
# How it was run: as §1
# [15] = target: T10, ETV7 (Homo sapiens, UniProt Q9Y603 1-341); settings: protein: recombinant; tags: N-terminal GST; dsDNA, one strand shown
# T10 sequence: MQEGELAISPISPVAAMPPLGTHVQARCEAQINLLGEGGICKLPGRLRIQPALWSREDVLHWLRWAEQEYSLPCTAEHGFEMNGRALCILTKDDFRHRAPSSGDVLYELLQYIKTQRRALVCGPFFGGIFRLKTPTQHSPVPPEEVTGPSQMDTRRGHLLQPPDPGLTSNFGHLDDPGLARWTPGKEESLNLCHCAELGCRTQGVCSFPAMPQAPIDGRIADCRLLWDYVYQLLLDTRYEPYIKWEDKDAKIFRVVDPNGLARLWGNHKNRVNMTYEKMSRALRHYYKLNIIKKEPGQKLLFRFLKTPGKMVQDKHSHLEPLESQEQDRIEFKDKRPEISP
# How it was run: as §1
# [16] = target: T11, ELF5 (Homo sapiens, UniProt Q9UKW6-2 1-255); settings: protein: recombinant; tags: N-terminal GST; dsDNA, one strand shown
# T11 sequence: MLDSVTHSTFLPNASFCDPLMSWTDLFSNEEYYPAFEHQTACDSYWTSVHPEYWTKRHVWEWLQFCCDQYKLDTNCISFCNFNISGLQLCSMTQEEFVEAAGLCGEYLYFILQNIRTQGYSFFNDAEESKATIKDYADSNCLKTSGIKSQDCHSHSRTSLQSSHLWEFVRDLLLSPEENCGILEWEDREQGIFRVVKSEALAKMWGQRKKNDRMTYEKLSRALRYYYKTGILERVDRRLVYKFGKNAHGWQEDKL
# How it was run: as §1
# [17] = target: T12, ETV3 (Homo sapiens, UniProt P41162-2 1-143); settings: protein: recombinant; tags: N-terminal GST; dsDNA, one strand shown
# T12 sequence: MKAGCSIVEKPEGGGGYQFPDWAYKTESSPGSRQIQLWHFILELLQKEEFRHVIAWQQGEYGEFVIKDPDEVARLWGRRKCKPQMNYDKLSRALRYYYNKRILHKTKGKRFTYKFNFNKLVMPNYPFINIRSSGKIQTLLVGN
# How it was run: as §1
# [18] = target: ETV6 (Homo sapiens, UniProt P41212 1-452); settings: protein: recombinant; tags: N-terminal GST; dsDNA, one strand shown
# How it was run: as §1
# CRX, sequence (O43186 whole entry): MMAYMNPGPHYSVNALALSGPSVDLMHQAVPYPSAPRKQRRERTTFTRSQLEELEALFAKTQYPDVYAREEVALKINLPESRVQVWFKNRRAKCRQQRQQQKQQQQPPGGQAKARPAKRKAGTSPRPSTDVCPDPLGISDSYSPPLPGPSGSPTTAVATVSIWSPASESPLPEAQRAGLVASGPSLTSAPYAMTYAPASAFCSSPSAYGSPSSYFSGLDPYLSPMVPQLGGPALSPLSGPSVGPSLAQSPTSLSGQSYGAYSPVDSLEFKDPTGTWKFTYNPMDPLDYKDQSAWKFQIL
# ETV1, sequence (P50549 whole entry): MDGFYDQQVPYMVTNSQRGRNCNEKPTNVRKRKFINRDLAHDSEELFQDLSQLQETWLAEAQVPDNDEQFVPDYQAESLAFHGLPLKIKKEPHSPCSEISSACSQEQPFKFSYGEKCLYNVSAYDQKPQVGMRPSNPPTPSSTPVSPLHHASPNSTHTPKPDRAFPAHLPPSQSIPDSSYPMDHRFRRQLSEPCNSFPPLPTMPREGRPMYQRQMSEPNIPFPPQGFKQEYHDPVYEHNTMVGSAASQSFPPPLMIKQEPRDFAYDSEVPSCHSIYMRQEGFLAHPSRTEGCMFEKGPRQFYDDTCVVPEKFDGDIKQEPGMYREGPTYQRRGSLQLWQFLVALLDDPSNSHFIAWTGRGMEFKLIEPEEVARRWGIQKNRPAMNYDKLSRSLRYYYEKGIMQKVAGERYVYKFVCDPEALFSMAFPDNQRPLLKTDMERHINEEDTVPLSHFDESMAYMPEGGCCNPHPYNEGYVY
# HSF1, sequence (Q00613 whole entry): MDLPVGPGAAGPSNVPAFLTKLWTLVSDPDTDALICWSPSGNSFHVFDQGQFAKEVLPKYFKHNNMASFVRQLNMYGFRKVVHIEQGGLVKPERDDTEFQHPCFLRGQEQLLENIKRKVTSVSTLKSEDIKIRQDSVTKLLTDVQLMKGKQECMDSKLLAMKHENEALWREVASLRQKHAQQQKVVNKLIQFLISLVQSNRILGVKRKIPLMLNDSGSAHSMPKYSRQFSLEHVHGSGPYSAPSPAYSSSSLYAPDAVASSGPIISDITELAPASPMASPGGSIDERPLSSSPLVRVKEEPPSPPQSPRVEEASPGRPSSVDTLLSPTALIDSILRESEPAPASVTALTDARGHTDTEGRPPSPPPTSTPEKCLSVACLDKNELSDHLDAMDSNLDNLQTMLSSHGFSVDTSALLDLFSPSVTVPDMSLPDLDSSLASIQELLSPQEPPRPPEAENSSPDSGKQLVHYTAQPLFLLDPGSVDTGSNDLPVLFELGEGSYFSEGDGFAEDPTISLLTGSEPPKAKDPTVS
# ETV6, sequence (P41212 whole entry): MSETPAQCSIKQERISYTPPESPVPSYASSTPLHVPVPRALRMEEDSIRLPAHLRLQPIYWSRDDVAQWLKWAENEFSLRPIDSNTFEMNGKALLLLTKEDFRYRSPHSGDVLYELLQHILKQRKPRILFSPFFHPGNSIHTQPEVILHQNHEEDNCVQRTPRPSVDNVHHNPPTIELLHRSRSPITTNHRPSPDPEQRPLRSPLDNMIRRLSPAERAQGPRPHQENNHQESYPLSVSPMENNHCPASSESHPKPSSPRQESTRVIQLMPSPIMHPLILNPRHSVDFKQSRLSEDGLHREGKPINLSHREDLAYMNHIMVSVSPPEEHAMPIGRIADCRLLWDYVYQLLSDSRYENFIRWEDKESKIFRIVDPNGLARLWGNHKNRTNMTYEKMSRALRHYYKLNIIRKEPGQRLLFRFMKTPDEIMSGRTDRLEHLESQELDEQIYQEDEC
# ELF4, sequence (Q99607 whole entry): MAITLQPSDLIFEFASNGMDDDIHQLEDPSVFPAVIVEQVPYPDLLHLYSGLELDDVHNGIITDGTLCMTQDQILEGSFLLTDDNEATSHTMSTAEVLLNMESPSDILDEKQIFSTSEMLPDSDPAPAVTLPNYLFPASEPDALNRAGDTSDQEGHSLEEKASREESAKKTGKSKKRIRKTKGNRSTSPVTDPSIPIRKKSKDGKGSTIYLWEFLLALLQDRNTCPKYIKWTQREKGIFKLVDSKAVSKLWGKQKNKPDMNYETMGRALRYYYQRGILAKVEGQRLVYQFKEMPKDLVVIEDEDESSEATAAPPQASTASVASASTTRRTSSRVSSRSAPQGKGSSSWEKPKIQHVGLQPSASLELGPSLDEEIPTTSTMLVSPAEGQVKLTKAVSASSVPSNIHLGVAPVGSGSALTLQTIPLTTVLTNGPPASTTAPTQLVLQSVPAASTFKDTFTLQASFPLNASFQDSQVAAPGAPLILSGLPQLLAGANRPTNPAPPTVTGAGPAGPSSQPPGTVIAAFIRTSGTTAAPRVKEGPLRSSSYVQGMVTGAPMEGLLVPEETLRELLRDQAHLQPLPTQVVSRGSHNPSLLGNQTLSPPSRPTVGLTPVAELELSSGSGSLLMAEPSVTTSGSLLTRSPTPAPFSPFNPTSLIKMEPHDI
# ETV5, sequence (P41161 whole entry): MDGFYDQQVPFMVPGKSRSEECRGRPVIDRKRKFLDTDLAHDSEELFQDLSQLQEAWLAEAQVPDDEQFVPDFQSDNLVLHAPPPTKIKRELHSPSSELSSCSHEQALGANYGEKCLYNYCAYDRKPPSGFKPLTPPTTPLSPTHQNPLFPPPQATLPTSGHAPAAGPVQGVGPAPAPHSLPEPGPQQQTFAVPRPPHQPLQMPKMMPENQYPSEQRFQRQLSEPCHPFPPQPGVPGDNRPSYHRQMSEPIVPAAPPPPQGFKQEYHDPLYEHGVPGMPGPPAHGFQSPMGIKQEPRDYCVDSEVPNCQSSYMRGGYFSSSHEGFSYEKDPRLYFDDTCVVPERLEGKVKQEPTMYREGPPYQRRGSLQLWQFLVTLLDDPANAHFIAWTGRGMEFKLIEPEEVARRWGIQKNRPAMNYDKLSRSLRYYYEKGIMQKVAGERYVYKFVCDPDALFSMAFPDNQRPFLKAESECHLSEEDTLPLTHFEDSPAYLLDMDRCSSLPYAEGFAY
sequence,measurement,setting,value
CGATTC,binding signal,[1],"1.06 fold enrichment (6-mer frequency, TF over GST control)"
same,binding signal,[2],"1.19 fold enrichment (6-mer frequency, TF over GST control)"
same,binding signal,[3],"1.35 fold enrichment (6-mer frequency, TF over GST control)"
same,binding signal,[4],"1.18 fold enrichment (6-mer frequency, TF over GST control)"
same,binding signal,[5],"1.24 fold enrichment (6-mer frequency, TF over GST control)"
same,binding signal,[6],"1.28 fold enrichment (6-mer frequency, TF over GST control)"
same,binding signal,[7],"1.06 fold enrichment (6-mer frequency, TF over GST control)"
same,binding signal,[8],"1.22 fold enrichment (6-mer frequency, TF over GST control)"
same,binding signal,[9],"1.09 fold enrichment (6-mer frequency, TF over GST control)"
same,binding signal,[10],"1.25 fold enrichment (6-mer frequency, TF over GST control)"
same,binding signal,[11],"1.09 fold enrichment (6-mer frequency, TF over GST control)"
same,binding signal,[12],"1.18 fold enrichment (6-mer frequency, TF over GST control)"
same,binding signal,[13],"1.24 fold enrichment (6-mer frequency, TF over GST control)"
same,binding signal,[14],"1.13 fold enrichment (6-mer frequency, TF over GST control)"
same,binding signal,[15],"1.06 fold enrichment (6-mer frequency, TF over GST control)"
same,binding signal,[16],"1.11 fold enrichment (6-mer frequency, TF over GST control)"
same,binding signal,[17],"1.23 fold enrichment (6-mer frequency, TF over GST control)"
same,binding signal,[18],"1.11 fold enrichment (6-mer frequency, TF over GST control)"
